Test results published in PubChem BioAssay (Tox21).
Records with an inconclusive call do not appear. Where a call stands in place of a potency, no number is given. Active and inactive are the calls of the source. The call rests on the fitted dose curve.

Assay: qHTS assay to identify small molecule agonists or antagonists of the thyroid stimulating hormone receptor (TSHR) signaling pathway - wild type cell line counter screen (AID 1259384)
Settings: HEK293 wild type, cAMP HTRF counter-screen; series mostly up to 92.4 µM; cAMP activity change: at the top concentration
From the text: U.S. Tox21 Program National Center for Advancing Translational Sciences [NCATS] NIH Chemical Genomics Center [NCGC] U.S. Environmental Protection Agency [EPA] National Institutes of Environmental Health Sciences [NIEHS] National Toxicology Program [NTP] U.S. Food and Drug Administration [FDA] Tox21 Assay Overview: TSHR is the receptor for thyrotropin (thyroid stimulating hormone or TSH), a member of the glycoprotein hormone family. TSH is released by the anterior pituitary gland and is the main regulator of thyroid gland growth and development. Upon binding circulating thyrotropin, a G-protein signal cascade activates adenylyl cyclase and […] cAMP concentration is increased. cAMP is a key second messenger involved extensively in cellular signal transduction pathways associated with the majority of G-protein coupled receptors (GPCRs). The activation of these GPCRs by neurotransmitters, lipids, nucleotides, peptides and hormones results in the activation or the inhibition of plasma membrane-bound adenylate cyclase through heterotrimeric G-proteins. A cell-based TSHR-Hek293 assay can be used to identify TSHR agonists. To eliminate the false positive compounds identified from screening a cell-based TSHR-Hek293 cell line, cAMP assay in a wild type Hek293 cells was used as a counter screening.
Tox21 Assay Protocol Summary: Hek293 cells (wild type) were dispensed at 800 cells/4 uL/well in 1536-well white plates using a Multidrop dispenser. After the assay plates were incubated at a 37 C/5% CO2 incubator for 18 hrs, 23 nL of compounds dissolved in DMSO, positive controls or DMSO only was transferred to the assay plate by a pin tool, followed by 1 ul medium containing Ro20-1724. After 30 min of incubation at room temperature, 2.5 ul/well of cAMP-d2 and 2.5 ul/well of anti-cAMP-cryptate were added respectively into the assay plates using a Flying Reagent Dispenser. The plates were incubated at room temperature for 1 hr. The fluorescence intensity in the plates was measured using an Envision plate reader. Each test compound was measured at 15 concentrations and in triplicates.

SMILES | cAMP activity change | Potency
COc1cc(C(=S)N2CCOCC2)ccc1O | 9.09% [at 42.5 µM, hits give high values] (inactive) | 
CCC(CO)(CO)COCC(CC)(CO)CO | -5.58% (inactive) | 
O=C(OCc1ccccc1)c1ccc(O)cc1 |  | inactive
OCCN1CCNCC1 |  | inactive
Cc1cc(C(C)(C)C)c(O)c(C(C)(C)C)c1 |  | inactive
c1ccc2n[nH]nc2c1 |  | inactive
CC(C)(c1ccccc1)c1ccc(Nc2ccc(C(C)(C)c3ccccc3)cc2)cc1 |  | inactive
CCc1cc(C(C)(C)C)c(O)c(C(C)(C)C)c1 |  | inactive
C=CC(=O)OCCCCCCOC(=O)C=C |  | inactive
O=C(Cl)c1cccc(C(=O)Cl)c1 |  | inactive
CCN(CC)CCOc1ccc(/C(=C(\Cl)c2ccccc2)c2ccccc2)cc1 |  | inactive
CCN(CC)C(=O)Nc1ccc(OCC(O)CNC(C)(C)C)c(C(C)=O)c1 (stereo not given) | 1.54% [at 42.5 µM, hits give high values] (inactive) | 
CC[C@@H](N)CO | 5.01% (inactive) | 
C=CC(=O)OCCCCCCCC | -2.55% (inactive) | 
CCC[C@H](N[C@@H](C)C(=O)N1[C@H](C(=O)O)C[C@@H]2CCCC[C@@H]21)C(=O)OCC |  | inactive
COc1nc(C)nc(Cl)c1NC1=NCCN1 | -0.0585% [at 42.5 µM, hits give high values] (inactive) | 
CNC1(C)C2CCC(C2)C1(C)C (stereo not given) | 2.73% [at 42.5 µM, hits give high values] (inactive) | 
O=S(=O)(O)c1ccc2nc(-c3ccccc3)[nH]c2c1 | -1.09% [at 42.5 µM, hits give high values] (inactive) | 
O=C(O)c1cn(-c2ccc(F)cc2)c2cc(N3CCNCC3)c(F)cc2c1=O |  | inactive
O=C(O)Cn1cnnn1 | 1.01% [at 42.5 µM, hits give high values] (inactive) | 

SMILES | cAMP activity change | Potency
C=C(C)C1CC=C(C)C(OC(C)=O)C1 (stereo not given) |  | inactive
Cc1ccc(S(=O)(=O)Oc2ccc(N=Nc3ccc(-c4ccc(N=Nc5c(O)ccc6cc(S(=O)(=O)O)cc(S(=O)(=O)O)c56)c(C)c4)cc3C)cc2)cc1 |  | inactive
Cc1cc(OCCOCC[N+](C)(C)Cc2ccccc2)ccc1C(C)(C)CC(C)(C)C |  | inactive
COc1ccc(Cc2cnc(N)nc2N)cc1OC | 1.02% [at 42.5 µM, hits give high values] (inactive) | 
Nc1nc2ccccc2[nH]1 |  | inactive
CCCCOCCOC(=O)c1ccccc1C(=O)OCCOCCCC |  | inactive
CC(=O)C1=C(C)[C@@H]2C[C@@]3(C1)[C@H](C)CC[C@H]3C2(C)C |  | inactive
Cc1scc2c1N(C(=O)CN1CCN(C)CC1)c1ccccc1NC2=O | -0.809% [at 42.5 µM, hits give high values] (inactive) | 
O=C(O)c1cc(Cl)cc(Cl)c1 | -1.75% (inactive) | 
Cc1cc(C2(c3cc(C)c(O)cc3C)OS(=O)(=O)c3ccccc32)c(C)cc1O | -7.74% (inactive) | 
NC(N)=NC(=O)Cc1c(Cl)cccc1Cl | -4.81% [at 42.5 µM, hits give high values] (inactive) | 
Nc1ccc2cc3ccccc3cc2c1 |  | inactive
O=c1n(CC2CO2)c(=O)n(CC2CO2)c(=O)n1CC1CO1 (stereo not given) |  | inactive
Oc1c(Cl)cc(Cl)c(Cl)c1Cc1c(O)c(Cl)cc(Cl)c1Cl |  | inactive
COc1ccc(COC(C)=O)cc1 |  | inactive
NNCCc1ccccc1 |  | inactive
CCOC(=O)C(C)C(C)=O (stereo not given) | 0.485% (inactive) | 
C/C=C/c1ccc(OCC)c(O)c1 |  | inactive
O=C(O)CP(=O)(O)O | -7.19% [at 42.5 µM, hits give high values] (inactive) | 
CC(C)(C)c1ccc(O)c(C(C)(C)C)c1 |  | inactive
